# Values joined by “and” are separate entries in the source; they are usually repeats but may differ in a detail not shown here. Identical values can stand only once. Inconclusive results are not listed. Active and inactive are the calls of the source. Rule for the calls: active = hit-call score of the fitted dose curve at least 0.9, where 1 is the maximum; inconclusive = response in the unintended direction; inactive = score below 0.9.
# Tests used:
# [1] = target: Cellular tumor antigen p53 (Homo sapiens) (UniProt P04637); assay: TOX21_p53_BLA_p4_ratio: Tox21 HCT-116 p53 Agonism Beta-lactamase Assay, Ratio, Phase 4 (AID 2283601)
# Procedure, shortened: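 HCT116 cells carrying an inducible beta-lactamase reporter were plated at 4000 cells/well, rested 5 h, then exposed to compounds in DMSO (217-fold dilution) for 16 h at 37C. CCF4-AM substrate was loaded 2 h at room temperature; 460/530 nm emission ratio scored gain-of-signal versus DMSO.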
# [2] = system: Thyroperoxidase (TPO), gene 54314; assay: CCTE_Simmons_AUR_rTPO: CCTE's Amplex UltraRed Assay for Thyroperoxidase (TPO) Inhibition, Simmons Lab (AID 2283662);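 for AC50: potency for loss of signal meaning inhibition of peroxidase activity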
# Procedure, shortened: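 Rat thyroid microsomes (5 ug protein) with 25 uM Amplex UltraRed and 300 uM H2O2 in 200 mM phosphate buffer, 30 min at 37C in dark; fluorescence 544/590 nm. Eight concentrations, 5 nM–87.5 uM final, 0.5% DMSO, triplicate biological replicates.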
# [3] = Tanguay_ZF_120hpf_MORT_legacy: (Legacy) Oregon State University Tanguay Lab 120 Hour Post-fertilization zebrafish Assay for Mortality (AID 2283633)
# Procedure, shortened: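 Single dechorionated Tropical 5D embryos were held with test chemical (0.64% DMSO final) from 6 to 120 hpf at 28C under foil. Deaths at 24 or 120 hpf were recorded as binary calls, analysed for increase over DMSO controls.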
# [4] = Tanguay_ZF_120hpf_YSE_legacy: (Legacy) Oregon State University Tanguay Lab 120 Hour Post-fertilization zebrafish Assay for Yolk Sac Edema (AID 2283634)
# Procedure, shortened: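 Single dechorionated embryos were held in sealed plates at 28C with test chemical (0.64% DMSO final) from 6 hpf until 120 hpf. Edema of the yolk sac was then recorded as a binary endpoint; non-mortality endpoints were skipped for dead embryos.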
# [5] = Tanguay_ZF_120hpf_EYE_legacy: (Legacy) Oregon State University Tanguay Lab 120 Hour Post-fertilization zebrafish Assay for Eye Malformation (AID 2283636)
# Procedure, shortened: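 Dechorionated wild-type Tropical 5D zebrafish embryos were exposed statically from 6 hpf, one per well, to 120 hpf at 28C in sealed, foil-covered plates with 0.64% DMSO. Eye malformation was scored present/absent by brightfield microscopy against DMSO controls.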
# [6] = Tanguay_ZF_120hpf_SNOU_legacy: (Legacy) Oregon State University Tanguay Lab 120 Hour Post-fertilization zebrafish Assay for Snout Malformation (AID 2283637)
# Procedure, shortened: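 Tropical 5D wild-type zebrafish embryos, dechorionated with pronase at 4 hpf, were exposed singly from 6 hpf to 120 hpf statically at 28C in 0.64% DMSO. Snout malformation was scored present/absent by brightfield microscopy, fitted against DMSO.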
# [7] = Tanguay_ZF_120hpf_JAW_legacy: (Legacy) Oregon State University Tanguay Lab 120 Hour Post-fertilization zebrafish Assay for Jaw Malformation (AID 2283638)
# Procedure, shortened: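 Wild-type 5D embryos, chorion removed at 4 hpf, dosed singly from 6 hpf; 28C static, sealed, foil-covered, to 120 hpf. Endpoint: jaw defect yes/no (brightfield); mortality excludes scoring.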
# [8] = Tanguay_ZF_120hpf_OTIC_legacy: (Legacy) Oregon State University Tanguay Lab 120 Hour Post-fertilization zebrafish Assay for Otic Vesicle Malformation (AID 2283639)
# Procedure, shortened: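 Embryos from 5D wild-type adults exposed in plates; DMSO 0.64% v/v final. Sealed, light-protected, 28C, static to 120 hpf. Otic vesicle malformation recorded as binary endpoint; gain-of-signal fitted vs DMSO.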
# [9] = Tanguay_ZF_120hpf_PE_legacy: (Legacy) Oregon State University Tanguay Lab 120 Hour Post-fertilization zebrafish Assay for Pericardial Edema (AID 2283640)
# Procedure, shortened: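 Zebrafish larvae are exposed from early development to 120 hpf at 28C, with 0.64% DMSO final. Each surviving larva receives a yes/no pericardial edema call by brightfield imaging, analysed relative to the DMSO baseline.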
# [10] = Tanguay_ZF_120hpf_BRAI_legacy: (Legacy) Oregon State University Tanguay Lab 120 Hour Post-fertilization zebrafish Assay for Brain Malformation (AID 2283641)
# Procedure, shortened: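 Static exposure of staged wild-type embryos until 120 hpf, kept at 28C with light excluded and final DMSO of 0.64% (vol/vol). Presence or absence of brain malformation was noted under brightfield; mortality precluded scoring.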
# [11] = Tanguay_ZF_120hpf_SOMI_legacy: (Legacy) Oregon State University Tanguay Lab 120 Hour Post-fertilization zebrafish Assay for Somite Malformation (AID 2283647)
# Procedure, shortened: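 Somitogenesis defects are recorded as binary calls in whole larvae at 120 hpf after continuous static chemical exposure starting at 6 hpf in dechorionated 5D embryos. DMSO serves as negative control and baseline.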
# [12] = Tanguay_ZF_120hpf_PFIN_legacy: (Legacy) Oregon State University Tanguay Lab 120 Hour Post-fertilization zebrafish Assay for Pectoral Fin Malformation (AID 2283648);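 note: each larva judged yes or no for fin defect by brightfield with dead larvae skipped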
# Procedure, shortened: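 Tropical 5D wild-type embryos, dechorionated with pronase at 4 hpf, were placed singly in wells at 6 hpf and statically exposed until 120 hpf at 28C, sealed and dark, with 0.64% (vol/vol) final DMSO; pectoral fin malformation scored present/absent.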
# [13] = Tanguay_ZF_120hpf_CFIN_legacy: (Legacy) Oregon State University Tanguay Lab 120 Hour Post-fertilization zebrafish Assay for Caudal Fin Malformation (AID 2283649)
# Procedure, shortened: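 Single dechorionated 5D wild-type embryos are dosed at 6 hpf (final DMSO 0.64%) and held statically at 28C. Caudal fin malformation is recorded as present or absent at 120 hpf under brightfield, excluding dead embryos.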
# [14] = Tanguay_ZF_120hpf_PIG_legacy: (Legacy) Oregon State University Tanguay Lab 120 Hour Post-fertilization zebrafish Assay for Pigmentation Malformation (AID 2283650)
# Procedure, shortened: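 Tropical 5D wild-type zebrafish embryos, dechorionated with pronase at 4 hpf, were exposed singly from 6 hpf to 120 hpf statically at 28C in sealed, dark plates with 0.64% DMSO; pigmentation scored present/absent by brightfield microscopy, fitted against DMSO.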
# [15] = Tanguay_ZF_120hpf_CIRC_legacy: (Legacy) Oregon State University Tanguay Lab 120 Hour Post-fertilization zebrafish Assay for Circulatory Malformation (AID 2283651)
# Procedure, shortened: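 Read-out: presence or absence of circulatory malformation at 120 hpf, scored by brightfield microscopy, fitted in the gain-of-signal direction against DMSO baseline. Wild-type 5D larvae were exposed from 6 hpf after enzymatic chorion removal.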
# [16] = Tanguay_ZF_120hpf_SWIM_legacy: (Legacy) Oregon State University Tanguay Lab 120 Hour Post-fertilization zebrafish Assay for Swim Bladder Malformation (AID 2283654);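 note: swim bladder malformation in each larva scored yes or no under brightfield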
# Procedure, shortened: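 Dechorionated Tropical 5D wild-type embryos, placed singly from 6 hpf, were statically exposed at 28C to 120 hpf with 0.64% DMSO final; swim bladder malformation was scored present/absent by brightfield microscopy, gain of signal relative to DMSO controls.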
# [17] = Tanguay_ZF_120hpf_TRUN_legacy: (Legacy) Oregon State University Tanguay Lab 120 Hour Post-fertilization zebrafish Assay for Truncated Body (AID 2283655)
# Procedure, shortened: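 Single dechorionated zebrafish embryos received test chemical from 6 hpf in 0.64% DMSO, kept at 28C. At 120 hpf, brightfield inspection noted any truncated body.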
# [18] = Tanguay_ZF_120hpf_NC_legacy: (Legacy) Oregon State University Tanguay Lab 120 Hour Post-fertilization zebrafish Assay for Notochord and Tail Malformation (AID 2283656)
# Procedure, shortened: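 Dechorionated Tropical 5D wild-type zebrafish embryos, one per well from 6 hpf, statically exposed to 120 hpf at 28C in 0.64% DMSO final. Notochord distortion scored present/absent by brightfield; dead embryos excluded.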
# Sequence of Cellular tumor antigen p53 (Homo sapiens) (P04637 whole entry, looked up): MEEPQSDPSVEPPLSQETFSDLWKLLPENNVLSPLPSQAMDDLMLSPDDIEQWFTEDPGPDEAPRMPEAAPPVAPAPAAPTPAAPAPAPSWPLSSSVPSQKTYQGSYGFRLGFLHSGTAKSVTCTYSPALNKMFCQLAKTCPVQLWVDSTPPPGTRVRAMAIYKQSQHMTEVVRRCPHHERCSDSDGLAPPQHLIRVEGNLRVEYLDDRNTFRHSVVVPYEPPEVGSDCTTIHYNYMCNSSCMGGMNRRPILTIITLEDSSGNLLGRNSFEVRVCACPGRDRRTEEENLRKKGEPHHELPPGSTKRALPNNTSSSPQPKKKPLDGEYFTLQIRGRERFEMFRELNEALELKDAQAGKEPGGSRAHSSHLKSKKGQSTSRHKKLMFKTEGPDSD
structure (smiles),measurement,setting,value
CCCCCCC(C)O (stereo not given),outcome,[1],inactive
CC1(C)CC(=O)CC(C)(C)N1,outcome,[1],inactive
CC(C)CCOC(=O)CC(C)C,outcome,[1],inactive
CN(C)C(=O)Nc1ccccc1,AC50,[2],43.8 µM (active)
CCCCOCCOC(=O)c1ccccc1C(=O)OCCOCCCC,outcome,[1],inactive
CCC(C)(C)C1CCC(OC)CC1 (stereo not given),outcome,[1],inactive
CC(=O)c1cccnc1,outcome,[1],inactive
CC(=O)OC(C)(C)C,outcome,[1],inactive
CCCCCCCOC(C)=O,outcome,[1],inactive
CC1=CCC(=C(C)C)CC1,outcome,[1],inactive
same,outcome,[2],inactive
c1ccc(-c2nn[nH]n2)cc1,outcome,[1],inactive
C=C(C)C(=O)OCCC(C)OC(=O)C(=C)C (stereo not given),outcome,[1],inactive
CC(O)CNCC(C)O (stereo not given),outcome,[1],inactive
CC(=O)C1C(=O)C=C(C)OC1=O (stereo not given),outcome,[1],inactive
O=c1cc[nH]cc1,outcome,[2],inactive
C/C=C(\C)C(=O)OC/C=C(\C)CCC=C(C)C,outcome,[1],inactive
O=C(O)CS,outcome,[2],inactive
CCCCOCCOCCOCCO,outcome,[1],inactive
S=c1[nH][nH]c(=S)s1,outcome,[1],inactive
C=CCOCC(O)CO (stereo not given),outcome,[1],inactive
O=C1OC2(c3ccc(O)cc3Oc3cc(O)ccc32)c2ccccc21,AC50,[2],10.2 µM (active)
CCCCC(CC)COCCO (stereo not given),outcome,[1],inactive
CCCc1ccc(N)cc1,outcome,[1],inactive
same,AC50,[2],0.0301 µM (active)
C=C1CC/C=C(\C)CC[C@@H]2[C@@H]1CC2(C)C,outcome,[1],inactive
C#C[C@]1(O)CC[C@H]2[C@@H]3CCc4cc(O)ccc4[C@H]3CC[C@@]21C,AC50,[1],6.65 µM (active) and 13.5 µM (active) and 8.18 µM (active)
same,outcome,[3],inactive
same,outcome,[4],inactive
same,outcome,[5],inactive
same,outcome,[6],inactive
same,outcome,[7],inactive
same,outcome,[8],inactive
same,outcome,[9],inactive
same,outcome,[10],inactive
same,outcome,[11],inactive
same,outcome,[12],inactive
same,outcome,[13],inactive
same,outcome,[14],inactive
same,outcome,[15],inactive
same,outcome,[16],inactive
same,outcome,[17],inactive
same,outcome,[18],inactive
same,AC50,[2],9.38 µM (active)
CCCCN(CCCC)CCCCCCN(CCCC)CCCC,outcome,[1],inactive
